Assay outcomes from PubChem.
eIF4E 4G PPI = blocks eIF4E binding to eIF4G; AID 782; TR-FRET eIF4E-eIF4GI(517-606) binding, 2 h; P63073+Q04637; hit rate 0.37% among 220,000; inhibition, % at 21.7 µM;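 active means inhibition above about 30%, limit read from the data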
PABP FP inh = blocks human PABP binding to poly(A) RNA; hit rate 1% among 290,000; inhibition, % at 35 µM; fluorescence polarization;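 further: calls also rest on retests at 20 µM and on dose response follow-up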
PABP1 MLLE inh = inhibitors of microRNA-mediated deadenylation, human PABP1 MLLE binding; P11940; GST-MLLE / FITC-PAM2 fluorescence polarization; inhibition, % at 20 µM; hit rate 0.36% among 360,000; in the data active means inhibition above about 35%, passing the limit was not always enough
eIF4H FP inh = inhibitors of RNA binding by human eIF4H; AID 2012; Q15056; hit rate 0.94% among 290,000; eIF4H fluorescence polarization binding assay; inhibition, % at 35 µM;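 further: calls also rest on retests at 20 µM and on dose response follow-up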
PERK inhibitor = human PERK inhibition, primary cell-based screen | hit rate 0.17% among 220,000 | Q9NZJ5 | inhibition, % at 5.6 µM | CHO PERK-DD fusion, SEAP luminescence translation reporter;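 active means inhibition above the mean inhibition of all tested compounds plus 3 SD, set separately per screening campaign, cut at about 2.9% in these data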;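 further: PERK kinase domain activated by AP20187 dimerizer at 100 nM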
Large screens that a line does not name were inactive. A selection: hits, their analogues and other compounds. The true share with any hit is near 1.6%. Unless noted, how the calls were made is not given here.

Cc1cccc(C)c1NC(=O)c1cc(-c2ccccn2)nc2ccccc12	eIF4H FP inh active
CC(=O)C1C(c2ccco2)c2c(noc2C)CC1(C)O (stereo not drawn)	PERK inhibitor 3.0
Cc1cccc(N2CCN(C(=O)Cc3cn(C)c4ccccc34)CC2)c1C	PABP FP inh 84, eIF4H FP inh 112
CC1(c2nnc(-c3ccccc3)o2)CC(c2ccncc2)=NO1 (stereo not drawn)	eIF4E 4G PPI 97.2 (no result: PERK inhibitor)
O=C(O)c1ccc(-c2ccc(/C=C3\NC(=O)N(Cc4ccc(Cl)cc4)C3=O)o2)cc1Cl	PABP FP inh 71
Cc1ccc(Nc2nc3ccccc3nc2-n2nc(C)cc2C)cc1	eIF4E 4G PPI 52
CC(=O)Nc1ccc(N=Cc2c(O)c3ccccc3oc2=O)cc1	none (no result: eIF4E 4G PPI, PERK inhibitor)
CC1(C)CC(=O)C/C(=N\NC(=O)Cc2ccccc2)C1	PABP FP inh 93, eIF4H FP inh active
Cc1ccc(NC(=O)c2ccccc2Cl)c(Cl)c1	none
CC1=CC(C)(C)N(S(=O)(=O)c2ccc(C)cc2)c2ccc(C)cc21	none
CC(C)(C)C1CCC(=NNC(=O)CN(c2ccccc2)S(C)(=O)=O)CC1 (stereo not drawn)	none
O=C(O)CC(NCc1ccco1)C(=O)OCCc1ccccc1 (stereo not drawn)	none
CC(Sc1ccc2nnc(-c3ccc(F)cc3)n2n1)C(=O)O (stereo not drawn)	none
COC(=O)C1=C(C)NC(=O)/C1=C\c1cc(C)n(-c2ccccc2C)c1C	PABP FP inh 49, eIF4H FP inh 57
CCOC(=O)N1CCN(c2nc3ccccc3nc2C(C#N)C(=O)NCCc2ccccc2)CC1 (stereo not drawn)	PABP FP inh 53.4
CCCN(C(=O)c1cc2c(s1)CCC2)c1c(N)n(Cc2ccccc2)c(=O)[nH]c1=O	PABP FP inh 55.1, eIF4H FP inh 95.7
C=CCNC(=O)C(=O)NCCCN1CCOCC1	none
O=C(O)CCCCCN1C(=O)C(O)=C(C(=O)/C=C/c2ccccc2)C1c1ccccc1[N+](=O)[O-] (stereo not drawn)	PABP1 MLLE inh 47
Cc1ccccc1NC(=S)NC(=O)c1cncc(Br)c1	none
Cc1ccc(-c2cc(-c3ccccc3)c3c(N)c(S(C)(=O)=O)sc3n2)cc1	PABP FP inh 125.4, eIF4H FP inh 105.0
CC(=O)c1ccc(OCC(=O)OC(C)C(=O)NC2CCCCC2)cc1 (stereo not drawn)	none (no result: eIF4E 4G PPI, PABP FP inh, eIF4H FP inh, PERK inhibitor)
O=C(O)CSc1cc(C(=O)c2ccccc2O)cn2c(=O)c3c(-c4ccccc4)csc3nc12	PABP FP inh active
C/C(=N\Nc1ccc(C(=O)O)cc1)c1ccc2c(c1)Nc1ccccc1S2	PABP FP inh 63, eIF4H FP inh 84
C#CCOCCOCCOCCNc1nc(N2CCN(C(=O)[C@H]([C@@H](C)CC)n3cc([C@@H](N)CO)nn3)CC2)nc(N2CCN(C(=O)[C@H]([C@@H](C)CC)n3cc([C@@H](N)CC(C)C)nn3)CC2)n1	PABP FP inh inconclusive, PABP1 MLLE inh 41, eIF4H FP inh inconclusive
CN(C(=O)COC(=O)CSc1ccc([N+](=O)[O-])cc1)c1ccccc1	none (no result: eIF4E 4G PPI, PABP FP inh, eIF4H FP inh, PERK inhibitor)
CCn1c(CSc2nnc3ccccn23)nc2cc(C(=O)O)ccc21	PABP FP inh 128.2, eIF4H FP inh 128.9
COC(=O)/C=C1\S/C(=N/N=C/c2ccco2)NC1=O	PABP FP inh 83.2, eIF4H FP inh 60.8
Nc1ccc2c(c1Cl)C(=O)c1ccc(N)c(Cl)c1C2=O	PABP FP inh 78.8, eIF4H FP inh 109.2
COc1cc(C2C(C#N)=C(N)OC3=C2C(=O)CC(C)(C)C3)c([N+](=O)[O-])cc1OC (stereo not drawn)	PABP FP inh inconclusive, eIF4H FP inh inconclusive
O=C(Cc1cccs1)NCc1ccncc1	PERK inhibitor 3.0
CCN1C(=O)CC(C(=O)NCCc2ccc(S(N)(=O)=O)cc2)SC1=Nc1ccc(OC)cc1 (stereo not drawn)	PABP FP inh 83.2, eIF4H FP inh active
CC(=O)Nc1cc(C(=O)N2CCCC2)ccc1Sc1ccc(C)cc1	none
CC(C)(C)NC(=O)CN(Cc1cccs1)C(=O)C1COc2ccccc2O1 (stereo not drawn)	none
Cc1ccc(NC(=O)COc2ccc(/C=C3/SC(=Nc4ccccc4)N(Cc4cccnc4)C3=O)cc2)cc1	PABP FP inh 79, eIF4H FP inh 58
CCn1nc(C(=O)Nc2ccc(S(=O)(=O)Nc3ncccn3)cc2)c2ccccc2c1=O	none
Cc1n[nH]c(=O)nc1NCCN(C)C	PERK inhibitor 3.5
Cc1cccc(C)c1NC(=O)CN1CCN(C(=O)c2ccc(OCc3cn4ccccc4n3)cc2)CC1	none (no result: eIF4E 4G PPI, PABP FP inh, eIF4H FP inh, PERK inhibitor)
COc1ccccc1N1CCN(C(=O)c2ccc3c(Cl)c4c(nc3c2)CCCC4)CC1	none
COc1ccccc1N(CC(=O)NCCc1ccccc1)C(=O)CCC(=O)Nc1cc(C)ccn1	none (no result: eIF4E 4G PPI, PERK inhibitor)
O=C(CSc1nc(O)cc(=O)n1-c1ccccc1)Nc1ccc2c3c(cccc13)CC2	PABP FP inh 69, eIF4H FP inh 71
